About 750 (58%) of roughly 1,300 compounds were called active. This is one part of the list. Values without a mark were called inactive.

Chain of Sulfhydryl oxidase 1 (Homo sapiens) (O00391 whole entry, looked up): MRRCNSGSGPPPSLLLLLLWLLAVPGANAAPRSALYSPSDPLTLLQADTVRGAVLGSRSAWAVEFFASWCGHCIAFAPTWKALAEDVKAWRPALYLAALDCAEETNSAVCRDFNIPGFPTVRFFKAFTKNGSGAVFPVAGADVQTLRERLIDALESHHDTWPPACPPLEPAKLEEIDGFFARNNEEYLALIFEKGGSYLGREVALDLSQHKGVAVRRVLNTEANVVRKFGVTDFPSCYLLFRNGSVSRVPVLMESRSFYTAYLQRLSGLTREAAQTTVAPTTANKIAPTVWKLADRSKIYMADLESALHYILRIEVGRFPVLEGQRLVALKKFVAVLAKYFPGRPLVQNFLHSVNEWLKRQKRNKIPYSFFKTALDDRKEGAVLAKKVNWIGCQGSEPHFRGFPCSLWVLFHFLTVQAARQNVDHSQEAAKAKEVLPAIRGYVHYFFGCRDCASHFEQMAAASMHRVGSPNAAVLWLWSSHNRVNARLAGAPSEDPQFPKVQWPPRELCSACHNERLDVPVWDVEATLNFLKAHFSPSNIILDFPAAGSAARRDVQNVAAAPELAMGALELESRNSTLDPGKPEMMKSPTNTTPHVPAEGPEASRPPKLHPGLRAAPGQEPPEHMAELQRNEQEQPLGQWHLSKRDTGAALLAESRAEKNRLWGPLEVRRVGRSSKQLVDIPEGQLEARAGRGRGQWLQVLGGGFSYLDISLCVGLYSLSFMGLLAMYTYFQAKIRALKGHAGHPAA

The assay addresses Sulfhydryl oxidase 1 (Homo sapiens) (UniProt O00391). The experiment in a line: inhibition of human sulfhydryl oxidase QSOX1 – biochemical, ROS-Glo H2O2 luminescence, HTS, primary screen (AID 1347418). The note with it: recombinant QSOX1, ROS-Glo H2O2 luminescence; at 12.5 µM; hits give high values; active = any value above zero.
The term inhibition denotes the drop in the measured response relative to a control, in per cent. For the compound `OC(CN1CCN(c2cccc(Cl)c2)CC1)C(c1ccccc1)c1ccccc1` (configuration not stated), the inhibition was 5.1% (active). With `CC(C(O)c1ccc(O)cc1)N1CCC(Cc2ccccc2)CC1` (configuration not stated), the inhibition was 7.3% (active). With `O=S(=O)(c1cccc2c(Cl)cccc12)N1CCCNCC1` the figure was 0.5% (active); with `CCNC(=O)N1CCN(CCCC(c2ccc(F)cc2)c2ccc(F)cc2)CC1`, -0.9%.

As to `Cc1cccc(C)c1NC(=O)C(C)N` (configuration not stated), the inhibition was 8% (active). With `CCCn1cnc2c1c(=O)n(CCCCC(C)=O)c(=O)n2C` the figure was 2.6% (active); with `CCCCCC(O)c1cccc(OCc2ccc3ccccc3n2)c1` (configuration not stated), 2.8% (active); with `N=C(N)c1ccccc1`, -3.7%. With `CO/N=C(\C(=O)N[C@@H]1C(=O)N2C(C(=O)O)=C(COC(C)=O)CS[C@H]12)c1csc(N)n1`, the inhibition was -6.9%.

Consider `Cc1ccc(Cl)c(Nc2ccccc2C(=O)O)c1Cl`, for which the inhibition is 6.2% (active). For `CCCN(CCC)C(=O)C(CCC(=O)O)NC(=O)c1ccccc1` (configuration not stated), the inhibition was -6.3%.

For `N=S(=O)([O-])Cc1noc2c1C=C[C+]=C2`, the inhibition was -4.8%.

Turning to `Nc1ccc(CCNc2ncnc3c2ncn3C2OC(CO)C(O)C2O)cc1` (configuration not stated), the inhibition was 4% (active). The result for `CN(C(=O)CCCOc1ccc2[nH]c(=O)ccc2c1)C1CCCCC1` reads -1.6%; that for `O=NN(CCCl)C(=O)NCCCl`, -3.4%.

For `N#Cc1cc([N+](=O)[O-])c2sc(C(N)=O)[n+]([O-])c2c1`, the inhibition is 2.3% (active). The result for `C[C@@H](CN1CCC(Cc2ccccc2)CC1)[C@@H](O)c1ccc(O)cc1` reads 3.4% (active). The result for `CCn1c(=O)[nH]c2cc(Cl)c(Cl)cc21` reads -5.4%. The result for `N[C@H](C(=O)O)[C@H]1C[C@@H]1C(=O)O` reads 0.2% (active); that for `CNc1cc(NS(=O)(=O)c2ccc(N)cc2)nc(NC)n1`, 3.7% (active). Turning to `CCN(CC)CCCCCCCCOC(=O)c1cc(OC)c(OC)c(OC)c1`, the inhibition is 6.2% (active). The result for `NC1=NCC2c3ccccc3Cc3ccccc3N12` (configuration not stated) reads 1.4% (active); that for `Nc1nc2ccc(Cl)cc2c2nc(-c3ccco3)nn12`, -0.2%; that for `COC(=O)c1c(C)[nH]c(C)c1C(=O)c1ccccc1Cc1ccccc1`, 1.9% (active).

For the compound `CN(C)C(=O)C(CCN1CCC(O)(c2ccc(Cl)cc2)CC1)(c1ccccc1)c1ccccc1`, the inhibition is -0.9%. The result for `NCCCCC(=O)O` reads -2.5%. The result for `CNC[C@H](O)c1ccc(O)c(O)c1` reads 8.4% (active). With `O=C(OCCN1CCOCC1)C1(c2ccccc2)CCCCC1` the figure was 2.5% (active); with `O=C(Nc1nc2ccccc2n1CCN1CCOCC1)c1cccc([N+](=O)[O-])c1`, 0.4% (active); with `Clc1ccc(C(c2ccccc2Cl)C(Cl)Cl)cc1` (configuration not stated), 22.6% (active).

`CCN(CC)CCOC(=O)c1ccc(N)cc1`: the inhibition was -3.4%. With `OCc1cc(C(O)CNCCCCCCOCCCCc2ccccc2)ccc1O` (configuration not stated) the figure was 12.5% (active); with `O=C1CCc2cc(OCCCCc3nnnn3C3CCCCC3)ccc2N1`, 1.5% (active); with `COc1ccc(CCn2nnnc2C2(c3ccc(C)cc3)CC2)cc1`, 0.5% (active). The result for `O=C(O)COCCN1CCN(C(c2ccccc2)c2ccc(Cl)cc2)CC1` (configuration not stated) reads 0.5% (active); that for `CN1CCN(C2=Nc3cc(Cl)ccc3Nc3ccccc32)CC1`, 22.2% (active). The result for `O=c1[nH]c2cc(Cl)ccc2c(O)c1-c1ccc(Oc2ccccc2)cc1` reads -2.9%. Regarding `c1ccc2c(c1)CCC[C@H]2Nc1nc2ccccc2[nH]1`, the inhibition was 12.1% (active). In the case of `O=C(/C=C/c1ccc(O)c(O)c1)OCCc1ccccc1`, the inhibition is 19.7% (active).

Consider `CN(C)CCC(c1ccc(Br)cc1)c1ccccn1` (configuration not stated), for which the inhibition was 0.5% (active).

Turning to `O=[N+]([O-])c1cccc2c(Br)[nH]nc12`, the inhibition is 5.3% (active). The result for `CCC(NC(C)C)C(O)c1ccc(O)c(O)c1` (configuration not stated) reads 6.4% (active); that for `Fc1ccc([C@@H]2CCNC[C@H]2COc2ccc3c(c2)OCO3)cc1`, -0.5%. The result for `CC(=O)O[C@H]1C(=O)[C@@]2(C)C([C@H](OC(=O)c3ccccc3)[C@]3(O)C[C@H](OC(=O)[C@H](O)[C@@H](NC(=O)c4ccccc4)c4ccccc4)C(C)=C1C3(C)C)[C@]1(OC(C)=O)CO[C@@H]1C[C@@H]2O` (some centres not stated) reads 1.7% (active). The result for `CC1=C(/C=C/C(C)=C/C=C/C(C)=C/C(=O)Nc2ccc(O)cc2)C(C)(C)CCC1` reads 1.8% (active).

For the compound `Oc1ccc(/C=C/c2cc(O)cc(O)c2)cc1`, the inhibition was 23.2% (active).

Turning to `NC(CCCP(=O)(O)O)C(=O)O` (configuration not stated), the inhibition was 0%.

Consider `CN(C)c1ccc(/C=C2\C(=O)Nc3ccccc32)cc1`, for which the inhibition is 42.8% (active).

Take `O=c1c2ccccc2nc2n1CCc1c-2[nH]c2ccccc12`: the inhibition was 5% (active). With `NCCCNCCCCNCCCN` the figure was -1.8%. With `Cc1nc2c([nH]1)c(=O)n(C)c(=O)n2Cc1ccco1` the figure was -1.4%; with `Cc1ccccc1/C=C/C1=NCCN1`, 0.5% (active); with `c1ccc2nc(C3=NCCN3)ccc2c1`, 0.1% (active). With `CCCCCCN(CCCCCC)C(=O)Cc1c(-c2ccc(F)cc2)[nH]c2ccccc12` the figure was -2.9%; with `CCCn1c(=O)c2c(ncn2C)n(CCC)c1=O`, 4.1% (active); with `CNCCC(Oc1ccccc1OC)c1ccccc1` (configuration not stated), -2.5%.

As for `CC1=C(CC(=O)O)c2cc(F)ccc2/C1=C\c1ccc(S(C)(=O)=O)cc1`, the inhibition is 3.1% (active). The result for `CCCCNc1ccc(C(=O)OCCN(C)C)cc1` reads -1.8%; that for `CC(C)NCC(O)c1ccc(NS(C)(=O)=O)cc1` (configuration not stated), -5.9%. In the case of `NC/C=C\C(=O)O`, the inhibition was -0.4%. The result for `NCCCCCCCCCCN` reads 0%; that for `CN(C)CCOC(=O)COc1ccc(Cl)cc1`, -2.9%; that for `CN1CC(=O)N/C1=N\C(=O)Nc1cccc(Cl)c1`, -0.1%. As for `CN1C2CCC1CC(OC(=O)C(O)c1ccccc1)C2` (configuration not stated), the inhibition was -5.9%. In the case of `O=C1CCC(N2C(=O)c3ccccc3C2=O)C(=O)N1` (configuration not stated), the inhibition was -1.8%. With `Oc1cc(O)c2c(c1)O[C@H](c1ccc(O)c(O)c1)[C@@H](O)C2` the figure was 12.2% (active); with `N[C@@H](CS(=O)O)C(=O)O`, -2.6%. With `O=C(O)Cc1c[nH]c2ccc(O)cc12` the figure was 15.6% (active); with `CC(C)OC(=O)C(C)(C)Oc1ccc(C(=O)c2ccc(Cl)cc2)cc1`, -0.6%; with `CN1CCc2cccc3c2C1Cc1ccc(O)c(O)c1-3` (configuration not stated), 17.1% (active).

With `CN=C(N)NCCC[C@H](N)C(=O)O`, the inhibition is -2.7%. The result for `Nc1ncnc2c1ncn2[C@@H]1O[C@H](COP(=O)(O)OP(=O)(O)OP(=O)(O)OP(=O)(O)OC[C@@H]2O[C@H](n3cnc4c(N)ncnc43)C(O)[C@@H]2O)[C@H](O)C1O` (some centres not stated) reads 3.7% (active). With `Nc1ncn([C@@H]2O[C@H](CO)[C@H](O)C2O)c(=O)n1` (some centres not stated) the figure was -0.8%; with `CN1CCC[C@H]1c1cccnc1`, -0.6%.

In the case of `CC(=O)SC1CC2=CC(=O)CC[C@]2(C)C2CC[C@@]3(C)C(CC[C@@]34CCC(=O)O4)C12` (some centres not stated), the inhibition was -4.3%. Take `Cc1ccc(/C(=C\CN2CCCC2)c2ccccn2)cc1`: the inhibition is -2.5%. The result for `O=C(O)C1=CC(=C(c2ccc(O)c(C(=O)O)c2)c2ccc(O)c(C(=O)O)c2)C=CC1=O` reads 17.4% (active).

On to `C[C@@H](NCCc1ccc(O)cc1)[C@@H](O)c1ccc(O)cc1`, for which the inhibition is 3.9% (active). Take `O=c1cc(O)cc(/C=C/c2ccc(O)c(O)c2)o1`: the inhibition is 30.2% (active). The result for `COc1cccc(OC)c1OCCNCC1COc2ccccc2O1` (configuration not stated) reads 1.9% (active); that for `COc1ccccc1N1CCN(CCN(C(=O)C2CCCCC2)c2ccccn2)CC1`, 9.7% (active); that for `N[C@@H](CC(=O)O)C(=O)O`, 4.2% (active). Take `CC(C)(C)c1ccc(S(=O)(=O)/C=C/C#N)cc1`: the inhibition is 1.2% (active). The result for `CC#C[C@]1(O)CC[C@H]2[C@@H]3CCC4=CC(=O)CCC4=C3[C@@H](c3ccc(N(C)C)cc3)C[C@@]21C` reads 29.9% (active); that for `CC(=O)O[C@H]1CC2(C)[C@@H](C[C@@H](O)[C@H]3[C@@]4(C)CC[C@@H](O)[C@@H](C)[C@@H]4CC[C@@]32C)/C1=C(/CCC=C(C)C)C(=O)O` (some centres not stated), 2.7% (active); that for `C=C1C(=O)O[C@@H]2[C@H]3O[C@]3(C)CCC=C(C)CC[C@@H]12`, 0.5% (active).

In the case of `CCn1cc(C(=O)O)c(=O)c2ccc(C)nc21`, the inhibition was -5.8%. With `NCCCCNCCCN` the figure was 1.5% (active). The result for `COc1ccccc1CNCCCCCCNCCCCCCCCNCCCCCCCNc1ccccc1OC` reads 1.8% (active); that for `CCCCCCCCCCCCCCCCCCNC(=O)OCC(COP(=O)([O-])OCC[n+]1ccsc1)OC` (configuration not stated), -4.6%.

As to `O=c1c(-c2ccc(O)cc2)coc2cc(O)ccc12`, the inhibition was 7.6% (active).

As to `Nc1ncnc2c1nc(Br)n2C1OC2COP(=O)(O)O[C@@H]2C1O` (some centres not stated), the inhibition was -1.8%. The result for `COCCOC(=O)C1=C(C)NC(C)=C(C(=O)OC(C)C)C1c1cccc([N+](=O)[O-])c1` (configuration not stated) reads -2.5%; that for `CN1CCN(C2=Nc3ccccc3Oc3ccc(Cl)cc32)CC1`, 1.9% (active). Consider `O=c1ccc2c(OCCCCc3ccccc3)c3ccoc3cc2o1`, for which the inhibition is 2.3% (active). The result for `Cn1cc(C2=C(c3ccc(Cl)cc3Cl)C(=O)NC2=O)c2ccccc21` reads -1.7%. The result for `NC1(C(=O)O)CCc2cc(C(=O)O)ccc21` (configuration not stated) reads -2.9%.
